Laboratory results reported in PubChem BioAssay.
Where “and” joins values, the source holds several entries; their conditions need not be identical. Equal entries are not always repeated. Calls of active or inactive are those of the source.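 How the source made its calls, unless noted: active means mean z-score across replicates of 1.96 or higher in either the MELAS or the Rieske mutant cell line; inactive means the rest.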

How the values were obtained:
[1] = hESC survival regulators, cell-based (AID 493140; call rule not given here;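 further: cells exposed to compounds for four days before counting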); settings: human embryonic stem cell survival screen; stronger effect = higher value
[2] = stimulators of nuclear beta-catenin in C2C12, primary screen, imaging, WNT3A-conditioned medium, mouse C2C12, NPC library (AID 1117326; in the data active means nuclear beta-catenin stimulation mostly above about 4.2%, no sharp cut-off; inactive means mostly below about 10%); settings: stronger effect = higher value
[3] = growth inhibition of GSK3B-pretreated HCT116 cells – cell-based, CellTiter-Glo, 0.2 to 20 µM (AID 1117336;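 active means compounds lowering colon cancer cell viability after pretreatment blocking the GSK3B kinase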); settings: HCT116 viability after GSK3B inhibitor, at 20 µM, stronger effect = higher value
[4] = HCT116 colon cancer cell growth inhibition, primary screen, CellTiter-Glo luminescence, NPC library (AID 1117342;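 active means compounds that lower survival of HCT116 colon cancer cells in the luminescence readout, no numeric limit stated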); settings: at 20 µM (top of the series)
[5] = CellTiter-Glo luminescent readout of SW480 viability loss, NPC library primary (AID 1117343;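 active means compounds that lower viability of the colon cancer cells in the luminescence readout, with no numeric limit stated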); settings: CellTiter-Glo luminescence; at 20 µM (top of the series) unless noted
[6] = decreased DLD-1 cellular survival, CellTiter-Glo luminescent readout, NPC compound collection, primary HTS (AID 1117346;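 active means compounds that lower survival of DLD-1 colon cancer cells in the luminescence readout, no cutoff given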); settings: DLD-1 viability, CellTiter-Glo luminescence; at 20 µM (top of the series)
[7] = molecular target: 6-phosphogluconate dehydrogenase, decarboxylating (Homo sapiens) (UniProt P52209); test: 6PGD enzyme inhibitors, primary screen, biochemical, human, recombinant enzyme, NADPH absorbance (AID 1159550;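 active means at least 20% inhibition of 6-phosphogluconate dehydrogenase activity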); settings: recombinant 6PGD, NADPH absorbance 341 nm; at 10 µM; stronger effect = higher value
[8] = modulation of C. elegans fzo-1 (AID 1259413; call rule not given here;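 further: fzo-1 mutant C. elegans worms in liquid wells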); settings: C. elegans fzo-1 modulator screen, mean read-out; stronger effect = higher value
[9] = differential killing of epithelial or mesenchymal cells, primary screen, imaging, PC-3E GFP, TEM4-18 mCherry, co-culture (AID 1345086;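 active means compounds killing one labelled cell type while sparing the other, by normalised counts and ratio limits, not self-fluorescent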;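 on all read-outs here: cells exposed to compound for 72 h before imaging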;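 on red/green cell ratio (normalised): normalised mesenchymal count divided by normalised epithelial count so high means epithelial killing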); settings: imaging cell counts, at 1 µM; for red/green cell ratio (normalised): actives lie on both sides, counts scaled to control wells, 1 = unselective
[10] = survival rescue of mitochondrial mutant cells in low glucose, primary screen, MELAS cybrids, Rieske KO mouse fibroblasts, CellTiter-Glo (AID 1508586);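 further: z relative to plate mean and SD of compound and empty wells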
[11] = molecular target: NAD(+) hydrolase SARM1 (Homo sapiens) (UniProt Q6SZW1); test: SARM1 TIR NADase inhibitors, cell lysate, NAD-Glo luminescence (AID 1508614;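 active means compound whose remaining NAD level is above about 45 nM, limit read from the data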); settings: SAM-TIR HEK293T lysate NADase, at 1 µM, stronger effect = higher value
[12] = molecular target: Mitogen-activated protein kinase 7 (Homo sapiens) (UniProt Q13164); test: ERK5 transactivation activators in reporter cells, primary screen, cell-based, HTS (AID 1508626;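 active means luciferase signal above three times the same-plate solvent-only control wells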;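 further: luciferase driven by Gal4-ERK5 fusion binding five Gal4 sites before minimal TATA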); settings: HeLa Gal4-ERK5 transactivation, 18 h, at 5 µM, stronger effect = higher value
[13] = viability rescue of complex I mutant cybrids, primary screen, cell-based, galactose medium, ATP luminescence (AID 1645843;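 active means z-score of at least 1.8 in each of two replicates, scored against plate mean and spread of sample wells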;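 further: positive z means more ATP and so rescue of galactose-driven cybrid death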); settings: complex I mutant cybrid cells, 72 h, stronger effect = higher value
[14] = sensitizers of A549 cells to miR-34 induction, primary screen, imaging, A549 dox-inducible miR-34, nuclei and caspase counts (AID 1347080;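 active means compounds whose cell count with miR-34 switched on is under 0.7 times the count with it off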); settings: A549 miR-34 inducible, Hoechst nuclei count, 48 h
[15] = stimulators of insulin release from INS-1E, primary screen, cell-based, 5 mM glucose, NPC library (AID 1117329;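 active means compound raises insulin release from rat beta cells at 5 mM glucose, no numeric limit stated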); settings: rat INS-1E insulin secretion, at 10 µM, stronger effect = higher value
[16] = inhibition of endothelial tube formation, primary screen, imaging, VEGF stimulated, CD31 staining, tube area, NPC library (AID 1117340;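 active means compound that reduces growth-factor-driven endothelial tube area in a mixed cell culture, no cutoff stated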); settings: VEGF-stimulated ADSC/ECFC co-culture, at 10 µM, stronger effect = higher value
[17] = glucagon-like peptide 1 release enhancers, primary assay, NCI-H716 cell line, NPC library (AID 1117341;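 active means compound raises GLP1 secretion from the human gut endocrine cells, with no numeric limit stated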); settings: NCI-H716 cells, at 10 µM, stronger effect = higher value
[18] = measured here: epithelial PC-3E GFP cell survival
[19] = measured here: mesenchymal TEM4-18 mCherry cell survival
[20] = MELAS cybrid survival, CellTiter-Glo 48 h, stronger effect = higher value
[21] = Rieske KO mouse fibroblast survival, CellTiter-Glo 72 h
[22] = stronger effect = lower value, cell number ratio, induced over uninduced
[23] = measured here: relative caspase fold change +Dox/-Dox
[24] = measured here: total cells with miR-34 induction, stronger effect = lower value
[25] = measured here: total cells without miR-34 induction

Chain of NAD(+) hydrolase SARM1 (Homo sapiens) (Q6SZW1 whole entry, looked up, the tested form may be a part): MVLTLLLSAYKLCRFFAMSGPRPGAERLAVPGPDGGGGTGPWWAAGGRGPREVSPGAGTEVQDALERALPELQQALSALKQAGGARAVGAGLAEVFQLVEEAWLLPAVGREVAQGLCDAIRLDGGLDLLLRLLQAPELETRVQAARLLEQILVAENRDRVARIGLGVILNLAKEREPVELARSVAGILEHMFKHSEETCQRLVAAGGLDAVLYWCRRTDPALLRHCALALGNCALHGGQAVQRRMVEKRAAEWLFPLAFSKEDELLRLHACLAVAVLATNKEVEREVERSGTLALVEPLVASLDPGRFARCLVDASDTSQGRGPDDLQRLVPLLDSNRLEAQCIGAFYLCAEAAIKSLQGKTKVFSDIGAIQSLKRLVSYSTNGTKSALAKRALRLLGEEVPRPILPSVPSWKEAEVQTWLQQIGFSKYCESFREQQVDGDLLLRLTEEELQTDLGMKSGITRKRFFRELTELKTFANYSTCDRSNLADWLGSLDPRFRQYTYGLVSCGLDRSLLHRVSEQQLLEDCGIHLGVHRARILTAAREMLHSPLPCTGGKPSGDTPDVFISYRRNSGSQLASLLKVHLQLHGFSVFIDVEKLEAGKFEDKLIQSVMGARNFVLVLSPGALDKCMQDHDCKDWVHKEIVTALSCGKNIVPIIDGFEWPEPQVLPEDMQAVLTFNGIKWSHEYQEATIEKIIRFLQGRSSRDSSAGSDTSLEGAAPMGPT
Chain of 6-phosphogluconate dehydrogenase, decarboxylating (Homo sapiens) (P52209 whole entry, looked up): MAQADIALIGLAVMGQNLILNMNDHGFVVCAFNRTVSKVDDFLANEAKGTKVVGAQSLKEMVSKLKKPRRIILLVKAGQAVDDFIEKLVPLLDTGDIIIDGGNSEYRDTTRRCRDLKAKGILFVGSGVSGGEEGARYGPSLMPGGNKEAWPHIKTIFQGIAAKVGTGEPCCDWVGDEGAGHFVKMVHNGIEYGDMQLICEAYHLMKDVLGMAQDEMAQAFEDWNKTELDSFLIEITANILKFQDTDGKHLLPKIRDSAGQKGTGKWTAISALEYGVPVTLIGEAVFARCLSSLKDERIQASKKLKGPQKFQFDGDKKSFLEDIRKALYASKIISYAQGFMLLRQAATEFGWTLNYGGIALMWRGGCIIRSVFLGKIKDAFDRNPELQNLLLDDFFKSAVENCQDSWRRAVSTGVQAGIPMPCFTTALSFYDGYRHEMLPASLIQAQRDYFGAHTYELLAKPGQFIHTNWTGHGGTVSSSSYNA
Chain of Mitogen-activated protein kinase 7 (Homo sapiens) (Q13164 whole entry, looked up, the tested form may be a part): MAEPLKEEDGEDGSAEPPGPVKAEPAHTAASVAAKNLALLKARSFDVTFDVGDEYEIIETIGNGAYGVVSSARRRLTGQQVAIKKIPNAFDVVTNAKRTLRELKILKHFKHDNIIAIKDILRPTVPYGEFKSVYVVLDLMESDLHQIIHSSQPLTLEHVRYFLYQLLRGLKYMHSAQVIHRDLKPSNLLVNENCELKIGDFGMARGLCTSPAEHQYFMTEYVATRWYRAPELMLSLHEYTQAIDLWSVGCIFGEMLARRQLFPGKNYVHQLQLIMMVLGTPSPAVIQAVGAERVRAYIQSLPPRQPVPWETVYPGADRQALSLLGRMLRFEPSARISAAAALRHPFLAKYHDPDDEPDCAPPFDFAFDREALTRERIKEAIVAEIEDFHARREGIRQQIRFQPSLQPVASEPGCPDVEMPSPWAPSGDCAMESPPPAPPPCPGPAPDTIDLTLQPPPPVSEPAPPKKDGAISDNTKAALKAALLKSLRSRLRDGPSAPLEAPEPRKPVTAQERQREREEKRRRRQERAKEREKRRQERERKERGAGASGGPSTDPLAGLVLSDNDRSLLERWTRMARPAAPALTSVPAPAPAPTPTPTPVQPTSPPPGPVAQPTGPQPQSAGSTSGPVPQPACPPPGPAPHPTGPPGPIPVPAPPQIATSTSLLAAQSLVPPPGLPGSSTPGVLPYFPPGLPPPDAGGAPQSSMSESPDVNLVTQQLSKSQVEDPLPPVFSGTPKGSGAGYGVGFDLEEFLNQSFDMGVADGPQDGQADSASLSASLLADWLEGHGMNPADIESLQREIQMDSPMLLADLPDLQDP

CC(C)OC(=O)C(C)(C)Oc1ccc(C(=O)c2ccc(Cl)cc2)cc1
0.718 and 0.00922 and -0.202: z-score [10, 21]
active: viability decrease [3] 81.1% | inhibition of viability [4] 81.4% | viability decrease (inhibition) [5] 75.1% | viability decrease (inhibition) [6] 57.5%
1: normalised cell number [9, 18] | normalised cell number [9, 19]
6.9%: nuclear beta-catenin stimulation ([2]; stimulation, at 2 µM)
inactive: survival [1] 16.9 | nuclear beta-catenin stimulation ([2]; at 10 µM) 1.9% | inhibition [7] 13.2% | mean signal [8] 232 | red/green cell ratio (normalised) [9] 1.01 | z-score [10, 20] 0.204 and 1.22 and 0.396 | remaining NAD [11] 10 nM | luciferase signal [12] 56 AU | z-score [13] -1 and -1.21 and -1.85

COc1ccc2c(c1)C(=O)N(CCc1ccc(S(=O)(=O)NC(=O)NC3CCCCC3)cc1)C(=O)C2(C)C
-0.221 and -0.0621: z-score [10, 21]
9100 and 8180: cell count [14, 24]
0.765 and 0.69: fold change [14, 23]
inactive: survival [1] 22.9 | nuclear beta-catenin stimulation ([2]; at 10 µM) 0.7% | fold change [14, 22] 0.971 and 0.893 | z-score [10, 20] -0.157 and 0.277
9360 and 9160: cell count [14, 25]
active: viability decrease [3] 87.4% | inhibition of viability [4] 68% | viability decrease (inhibition) [5] 87.1% | viability decrease (inhibition) [6] 94%
10.6%: nuclear beta-catenin stimulation ([2]; stimulation, at 2 µM)

COC(=O)C1=C(C)NC(C)=C(C(=O)OC)C1c1ccccc1[N+](=O)[O-]
inactive: survival [1] 26.5 | insulin secretion stimulation [15] 11.4% | tube area decrease [16] 1.2% | GLP1 secretion stimulation [17] 4.4% | inhibition [7] -13.6% | mean signal [8] 242 | red/green cell ratio (normalised) [9] 0.87 | z-score [10, 20] -0.44 and 1.42 and -0.699 | remaining NAD [11] 10 nM | luciferase signal [12] 52 AU
0.0615 and 0.566 and -0.497: z-score [10, 21]
active: viability decrease [3] 77.9% | inhibition of viability [4] 58.7% | viability decrease (inhibition) [5] 136% | viability decrease (inhibition) [6] 93.1%
1.03: normalised cell number [9, 18]
0.9: normalised cell number [9, 19]

O=C(O)CCc1nc(-c2ccccc2)c(-c2ccccc2)o1
inactive: survival [1] 5.67 | insulin secretion stimulation [15] 1.3% | viability decrease [3] -61.8% | tube area decrease [16] -17.6% | GLP1 secretion stimulation [17] 2.2% | inhibition of viability [4] 9.15% | viability decrease (inhibition) [5] 8.7% | viability decrease (inhibition) [6] -5.7% | inhibition [7] -3.27% | mean signal [8] 247 | red/green cell ratio (normalised) [9] 1.03 | z-score [10, 20] -0.226 and -0.656 | remaining NAD [11] 10 nM | luciferase signal [12] 44 AU | z-score [13] 0.9 and 1.19
-0.145 and -0.466: z-score [10, 21]
1.14: normalised cell number [9, 18]
1.18: normalised cell number [9, 19]

O=C1CN(/N=C/c2ccc([N+](=O)[O-])o2)C(=O)N1
active: viability decrease (inhibition) [5] 46.4%
1.05: normalised cell number [9, 19]
8440 and 12500: cell count [14, 24]
1.08: normalised cell number [9, 18]
inactive: survival [1] 10.8 | insulin secretion stimulation [15] -2.7% | viability decrease [3] 26.8% | tube area decrease [16] -36% | GLP1 secretion stimulation [17] -0.3% | inhibition of viability [4] 18.2% | viability decrease (inhibition) [6] 8.55% | inhibition [7] -10.5% | mean signal [8] 245 | red/green cell ratio (normalised) [9] 0.97 | fold change [14, 22] 0.928 and 0.958 | z-score [10, 20] -2.68 | remaining NAD [11] 10 nM | luciferase signal [12] 40 AU
9100 and 13100: cell count [14, 25]
-2.1: z-score [10, 21]
1.23 and 1.67: fold change [14, 23]

COC(=O)C1=C(C)NC(C)=C(C(=O)OCCN(C)Cc2ccccc2)C1c1cccc([N+](=O)[O-])c1 (stereo not given)
active: viability decrease [3] 91.4% | inhibition of viability [4] 104% | viability decrease (inhibition) [5] 126% | viability decrease (inhibition) [6] 84.9%
1.09: normalised cell number [9, 18]
-0.154 and -0.712 and 0.12: z-score [10, 21]
0.89: normalised cell number [9, 19]
inactive: survival [1] 2.33 | insulin secretion stimulation [15] 2.9% | tube area decrease [16] 14.2% | GLP1 secretion stimulation [17] -2.4% | inhibition [7] -13.8% | mean signal [8] 246 | red/green cell ratio (normalised) [9] 0.81 | z-score [10, 20] -0.48 and -0.0308 and 0.219 | remaining NAD [11] 10 nM | luciferase signal [12] 48 AU | z-score [13] -1.29 and -1.5 and 0.665

CC(C)(C)NCC(O)c1ccc(O)c(CO)c1 (stereo not given)
active: inhibition of viability [4] -1.7%
1: normalised cell number [9, 19]
inactive: survival [1] 26.5 | insulin secretion stimulation [15] 1.1% | viability decrease [3] -1.7% | tube area decrease [16] -7.8% | GLP1 secretion stimulation [17] -1.8% | viability decrease (inhibition) [5] -5.2% | viability decrease (inhibition) [6] -10% | inhibition [7] 0.167% | mean signal [8] 230 | red/green cell ratio (normalised) [9] 0.85 | z-score [10, 20] 0.679 and -0.995 | remaining NAD [11] 10 nM | luciferase signal [12] 32 AU | z-score [13] 0.105 and 0.825 and 0.82
0.164 and -0.427: z-score [10, 21]
1.18: normalised cell number [9, 18]

COc1ccc2cc([C@H](C)C(=O)O)ccc2c1
1.27: normalised cell number [9, 19]
-0.681: z-score [10, 21]
1.19: normalised cell number [9, 18]
inactive: survival [1] 2.08 | insulin secretion stimulation [15] -0.7% | viability decrease [3] -21% | tube area decrease [16] 16.3% | GLP1 secretion stimulation [17] -1.7% | inhibition of viability [4] -1.1% | viability decrease (inhibition) [5] 30.2% | viability decrease (inhibition) [6] -14.8% | inhibition [7] -2.26% | mean signal [8] 264 | red/green cell ratio (normalised) [9] 1.07 | z-score [10, 20] 0.168 | remaining NAD [11] 10 nM | luciferase signal [12] 36 AU | z-score [13] 0.36 and 0.18 and 0.675

COCCCOc1ccnc(CS(=O)c2nc3ccccc3[nH]2)c1C (stereo not given)
0.91: normalised cell number [9, 19]
inactive: nuclear beta-catenin stimulation ([2]; at 10 µM) 0% | viability decrease [3] 32.7% | inhibition of viability [4] 20.2% | viability decrease (inhibition) [5] 4.6% | viability decrease (inhibition) [6] -10.8% | mean signal [8] 232 | red/green cell ratio (normalised) [9] 0.79 | fold change [14, 22] 0.932 and 0.863 | remaining NAD [11] 10 nM | luciferase signal [12] 200 AU | z-score [13] -0.225
9.8%: nuclear beta-catenin stimulation ([2]; stimulation, at 2 µM)
9840 and 12400: cell count [14, 25]
1.16 and 3.79: fold change [14, 23]
1.16: normalised cell number [9, 18]
9170 and 10700: cell count [14, 24]

O=C(O)C1CCC1
6.2%: nuclear beta-catenin stimulation ([2]; stimulation, at 2 µM)
inactive: nuclear beta-catenin stimulation ([2]; at 10 µM) -0.9% | viability decrease [3] -0.7% | inhibition of viability [4] 13.6% | viability decrease (inhibition) [5] 1.4% | viability decrease (inhibition) [6] 6.3%

CC12CCC(CC1)C(C)(C)O2
inactive: nuclear beta-catenin stimulation ([2]; at 10 µM) 1.8% | viability decrease [3] 4.1% | inhibition of viability [4] 7.2% | viability decrease (inhibition) [5] 5% | viability decrease (inhibition) [6] 4.4% | inhibition [7] -15.6% | red/green cell ratio (normalised) [9] 0.83 | remaining NAD [11] 10 nM
17.2%: nuclear beta-catenin stimulation ([2]; stimulation, at 2 µM)
0.94: normalised cell number [9, 19]
1.13: normalised cell number [9, 18]

CC(C)CCCC(C)NCCC(C)C (stereo not given)
inactive: nuclear beta-catenin stimulation ([2]; at 10 µM) -1.6% | viability decrease [3] -5.2% | inhibition of viability [4] -0.4% | viability decrease (inhibition) [5] -8.8% | viability decrease (inhibition) [6] 1.8%
2.7%: nuclear beta-catenin stimulation ([2]; stimulation, at 2 µM)
